# Laboratory results from PubChem BioAssay (NCATS).
# Where “and” joins values, the source holds several entries; their conditions need not be identical. Equal values may be shown once. Records with an inconclusive call do not appear. Entries that show only a call come without a potency. Calls of active or inactive are those of the source. Calls come from the whole dose curve; as a rule, active = well fitted cell-killing curve with a large enough effect; inconclusive = small, poorly fitted or top-dose-only effect; inactive = flat fitted curve, though single readings scatter.
# Assay: Cellular viability qHTS for adrenocortical cancer (ACC) cell line NCI-H295R (AID 1963990); note: nearly all actives have a fitted effect of over 60% in size
# Conditions: CellTiter-Glo ATP luminescence, 48 h; series mostly up to 46.1 µM
# How it was run: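 Readout: CellTiter-Glo luminescence, 20 min RT. Exposure: 48 h, 37C/5% CO2. Cells: NCI-H295R, ITS-DMEM serum-free. Range: up to 46 uM. Analysis: 4PL fit, IC50 plus efficacy.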
# Potency is the fitted concentration of half-maximal effect.
row,Structure (SMILES),Potency
1,COc1cc2c(Oc3ccc4[nH]c(C)cc4c3F)ccnc2cc1OCC1(N)CC1,10 µM (active)
2,CCCCOC(=O)CC(CC(=O)OCCCC)(OC(C)=O)C(=O)OCCCC,inactive
3,COc1cc(C(=O)NC(N)=Nc2ccc(C)c(NC(=O)c3ccc(-c4ccccc4)cc3)c2)cc(OC)c1OC,10 µM (active)
4,CCS(=O)(=O)Nc1ccc(Oc2ccc(F)cc2F)c(-c2cn(C)c(=O)c3[nH]ccc23)c1,5.01 µM (active)
5,CC1c2cccc(O)c2C(O)=C2C(=O)C3(O)C(O)=C(C(N)=O)C(=O)C(N(C)C)C3C(O)C21 (stereo not given),inactive
6,O=C(CCN1CCN(CCO)CC1)N1c2ccccc2Sc2ccc(C(F)(F)F)cc21,inactive
7,Cc1ccccc1OCC(O)CO (stereo not given),inactive
8,Fc1cccc(-n2cnc3c(NCc4nc5c(F)c(F)ccc5[nH]4)nc(N4CCOCC4)nc32)c1,0.447 µM (active)
9,COc1cc(C=O)ccc1O,inactive
10,O=[N+]([O-])c1ccc(-c2nc(-c3ccc(F)cc3)c(-c3ccncc3)[nH]2)cc1,inactive
11,O=C(OCC1(COC(=O)c2cccnc2)CCCC(COC(=O)c2cccnc2)(COC(=O)c2cccnc2)C1O)c1cccnc1,inactive
12,CCS(=O)(=O)N1CCN(c2ccc(Nc3ncc(C(N)=O)c(NC4CC4)n3)cc2)CC1,10 µM (active)
13,Nc1c2ccccc2nc2ccccc12,7.31 µM (active)
14,COc1ccc(CNc2nc(N(CCO)CCO)nc3c2ncn3C(C)C)cc1,15.8 µM (active)
15,CCOC(=O)c1cc(=O)c2c(OCC(COc3cccc4oc(C(=O)OCC)cc(=O)c34)OC(=O)[C@@H](N)CCCCN)cccc2o1,inactive
16,O=C(O)C[C@H](O)C[C@H](O)/C=C/c1c(C2CC2)nc2ccccc2c1-c1ccc(F)cc1,3.55 µM (active)
17,COc1cccc2c1C(=O)c1c(O)c3c(c(O)c1C2=O)C[C@@](O)(/C(CO)=N/NC(=O)CCCCCN1C(=O)C=CC1=O)C[C@@H]3O[C@H]1C[C@H](N)[C@H](O)[C@H](C)O1,14.1 µM (active)
18,COC(C)(C)CCn1nc(Nc2c(C)cccc2C)c2cnc(Nc3ccc(OCCN4CCCC4)c(F)c3)nc21,3.98 µM (active)
19,CCS(=O)(=O)N1CCC([C@@H](C)n2c(C)c(C(=O)NCc3c(OC)cc(C)[nH]c3=O)c3ccccc32)CC1,inactive
20,C=CC(=O)Nc1cccc(Nc2nc(Nc3ccc(Oc4ccnc(C(=O)NC)c4)cc3)ncc2F)c1,17.8 µM (active)

row,Structure (SMILES),Potency
1,COc1cc(C(=O)NC2CCCNC2)cc(OC)c1OC (stereo not given),inactive
2,CCCCOc1cc(C(=O)OCCN(CC)CC)ccc1N,inactive
3,O=C(O)C(S)C(S)C(=O)O (stereo not given),inactive
4,CC[C@@](C)(Nc1ccnc(-c2c[nH]c3ncccc23)n1)C(=O)NCC(F)(F)F,inactive
5,CC1(C)S[C@H]2[C@H](NC(=O)[C@@H](N)c3ccc(O)cc3)C(=O)N2[C@H]1C(=O)O,inactive
6,CN1CCN(C(c2ccccc2)c2ccccc2)CC1,inactive
7,CCN(CC)CCOC(=O)C1(c2ccccc2)CCCC1,inactive
8,O=C1CC(c2c[nH]c3ccc(F)cc23)C(=O)N1 (stereo not given),inactive
9,N#Cc1ccc(COC[C@H]2O[C@@H](n3c(NCc4ccc(Cl)c(Cl)c4)nc4c(N)ncnc43)[C@H](O)[C@@H]2O)cc1,inactive
10,COc1cccc(OCCCN)c1-c1cc(Nc2cnc(C#N)cn2)n[nH]1,inactive
11,C/C(=N/NC(=O)c1ccncc1)C(=O)O,inactive
12,CC(=O)N1CCC[C@H]1C(=O)N[C@@H](Cc1cnc[nH]1)C(=O)N[C@@H](CO)C(=O)N[C@@H](CS)C(=O)N[C@@H](CC(N)=O)C(N)=O,inactive
13,N#Cc1cc2cc(CN3CCC(Nc4ncnc5sc(CC(F)(F)F)cc45)CC3)c(O)cc2n1Cc1cn[nH]c1,8.91 µM (active)
14,COc1ccc(S(=O)(=O)N2CCc3cccc(-c4ccncc4)c32)cc1,0.158 µM (active)
15,CCCCN1C[C@H](O)[C@@H](O)[C@H](O)[C@H]1CO,inactive
16,COc1cccc2c1C(=O)c1c(O)c3c(c(O)c1C2=O)C[C@@](O)(C(=O)CO)C[C@@H]3O[C@H]1C[C@H](N)[C@H](O)[C@H](C)O1,23.1 µM (active) and 7.08 µM (active)
17,Cc1c(-c2ccccc2)oc2c(C(=O)OCCN3CCCCC3)cccc2c1=O,inactive
18,CCN1C(=O)N2Cc3cc(OC)cc(OC)c3[C@@H](C)C=C2C12CCN(Cc1cc(C)cc(C)c1)CC2,25.1 µM (active)
19,CN1CCC[C@@H]1c1cccnc1,inactive
20,COC(=O)[C@@H](N)Cc1ccc(O)c(O)c1,inactive
